The values below come from PubChem BioAssay AID588405 (Sanford-Burnham Center for Chemical Genomics, 2011).

Values joined by “and” are separate entries in the source; they are usually repeats but may differ in a detail not shown here. Identical values can stand only once. In all, about 360,000 compounds went through this assay and about 6,200 (1.7%) were called active. Many of the other results were omitted from the sample, so actives are more common in it than they were. Unmarked numbers belong to inactive results.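 Rule for the calls: active = inhibition of at least 50% at 20 µM; inactive = the rest.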

A word on the inhibition: it is the relative decrease from the control value, in per cent.

This assay in a line: inhibition of PEG-3 promoter activity – cell-based, HeLa, luciferase luminescence, primary screen (AID 588405). Conditions: HeLa PEG-Prom luciferase reporter, overnight, at 20 µM, hits give high values. On the technique in general: A reporter such as luciferase makes a cellular process visible.
For the molecule `COc1ccc(C(C)C)cc1-c1ccc2nncn2c1`, the inhibition is -16.5%.

As to `CN(C(=O)CN1CCN(c2cc(-c3ccc(OCc4ccccc4)cc3)ncn2)CC1)c1ccccc1`, the inhibition was -2.84%.

As to `NC(c1csc(NC(=O)Nc2ccccc2Oc2ccccc2)n1)c1ccccc1Cl` (stereo unspecified), the inhibition is 58.1% (active).

For the molecule `COc1ccc([N+](=O)[O-])cc1NCC(=O)c1ccc(C)cc1`, the inhibition is -17.2%.

In the case of `Cc1ccccc1S(=O)(=O)NC(=O)C1(C)CCN1C(=O)Cc1ccc(Cl)cc1Cl` (stereo unspecified), the inhibition was 3.83%.

`O=C1NC[C@@H](c2ccccc2)OC(=O)[C@H](Cc2ccc(F)cc2)CC/C=C/C[C@H]1CC(=O)N(CCO)Cc1ccccc1`: the inhibition is 54.9% (active).

As for `CCOC(=O)c1ccc(NC(=O)Cc2cccs2)cc1`, the inhibition was -222%.

As for `Cc1ccc(C(=O)N/C(=C\c2ccco2)C(=O)NC2CCS(=O)(=O)C2)cc1` (stereo unspecified), the inhibition is 16.9%.

As to `CC(C)(C)c1ccc(C(=O)NCC(=O)OCN2C(=O)c3ccccc3C2=O)cc1`, the inhibition was -11.7%.

In the case of `CSc1ccc(-c2c(C#N)c(N)nc3c2c(C)nn3-c2ccccc2)cc1`, the inhibition is 76.2% (active).

As for `COc1ccc(Nc2ncnc3ccc(Br)cc23)c(OC)c1`, the inhibition was 88.1% (active).

For the molecule `CCS(=O)(=O)N1CCC(N2CCN(c3ccccc3)CC2)CC1`, the inhibition is 52% (active).

Turning to `Nc1nc2c(ncn2[C@@H]2O[C@H](CNCc3ccc(OCCCN4CCOCC4)cc3)[C@@H](O)[C@H]2O)c(=O)[nH]1`, the inhibition was -2.38%.

On to `Cc1c(NC(=O)CSc2cccc3cccnc23)c(=O)n(-c2ccccc2)n1C`, for which the inhibition is 23.3%.

As for `O=C(Cc1ccc(NC(=O)C2CCCN(C(=O)CCc3ccccc3)C2)cc1)Nc1ccc(C(=O)N2CCOCC2)cc1` (stereo unspecified), the inhibition is -12.9%.

Take `O=C(NC(Nc1nc2ccc([N+](=O)[O-])cc2s1)(C(F)(F)F)C(F)(F)F)c1ccccc1`: the inhibition is 68.7% (active).

Regarding `Cc1ccc2nc(-c3ccc(Br)cc3)cn2c1`, the inhibition was 55.6% (active).

On to `COc1cc(CCN=Cc2ccccc2O)c([N+](=O)[O-])cc1OC`, for which the inhibition was -5.6%.

For `Cc1ccccc1CN1C(=O)c2ccccc2Sc2ccc(C(=O)NCCCN3CCOCC3)cc21`, the inhibition is 26.3%.

Regarding `CC(C)C(C)NC(=O)COc1nc2ccccc2nc1N(C)C1CCCCC1` (stereo unspecified), the inhibition was 2.14%.

Regarding `Cc1cccc(CS(=O)(=O)c2ncc(Cl)c(C(=O)Nc3ccc(F)cc3)n2)c1`, the inhibition is 108% (active).

`O=c1c2cc(Br)ccc2nc(-c2cccc(Cl)c2)n1O`: the inhibition is 31.2%.

Regarding `O=C(Oc1ccc(-c2nc(-c3ccccn3)no2)cc1)c1ccccc1`, the inhibition was 66.5% (active).

As for `COc1ccc(C(C)(NC(C)=O)c2nc(-c3ccc(S(C)(=O)=O)cc3)cs2)cc1` (stereo unspecified), the inhibition was 7.41%.

In the case of `COc1ccc(OC)c(C(=O)NC(CC(N)=O)c2ccc(N3CCC(N4CCCCC4)CC3)c([N+](=O)[O-])c2)c1` (stereo unspecified), the inhibition was 0.66%.

Turning to `CCN1C(=O)[C@@H]2[C@@H]3CN(S(=O)(=O)c4ccccc4C)[C@@H](c4ccc(Cl)cc4)[C@@H]3C(=O)C[C@@H]2C1=O`, the inhibition was -51.1%.

For the molecule `C#Cc1ccc(NC(=O)C2(C)CCN2C(=O)Cc2ccc(-c3ccccc3)cc2)cc1` (stereo unspecified), the inhibition is 20.8%.

With `COc1cc(C(C(=O)NC2CCCC2)N(Cc2ccccc2)C(=O)c2snc(C(N)=O)c2N)ccc1O` (stereo unspecified), the inhibition is -1.6%.

Regarding `COc1cc([N+](=O)[O-])ccc1NC(=O)COC(=O)CCOc1ccc(C)cc1`, the inhibition was 51.2% (active).

For the molecule `COCC(C)n1c(C)cc(C(=O)COc2ccc(C)nc2[N+](=O)[O-])c1C` (stereo unspecified), the inhibition was 43.5%.

As for `Nc1ncnc2c1ncn2[C@@H]1O[C@H](C(=O)N2CCCN(Cc3ccccc3F)CC2)[C@@H](O)[C@H]1O`, the inhibition is 3.41%.

As to `CN1OC[C@@H]2CN(C(=O)c3cccnc3)[C@H](c3ccc(N4CCCCC4)cc3)C[C@@H]21`, the inhibition is -11.6%.

`CC1(Oc2ccccc2-c2ccno2)CCN(Cc2ccc(-c3ccccc3)o2)C1` (stereo unspecified): the inhibition was 0.4%.

On to `COc1ccc(C2=NO[C@@H]3C(=O)N(Cc4ccccc4)C(=O)[C@H]23)cc1OC`, for which the inhibition was 21.8%.

For the molecule `COc1ccc(-c2cc(NC=O)c3ncc(-c4cc(OC)c(OC)c(OC)c4)n3c2)c(OC)c1`, the inhibition is 1.14%.

On to `O=C(COC(=O)c1ccncc1)c1ccccc1`, for which the inhibition is 3.29%.

`O=C(CCN1C(=O)[C@@H]2Cc3ccccc3CN2C1=O)NCc1ccccc1`: the inhibition was 4.93%.

Take `COc1cccc(-c2ccc3c(c2)N(Cc2ccccc2OC)C(=O)C(C)S3)c1` (stereo unspecified): the inhibition is -0.98%.

Consider `CC(=O)Nc1cc(-c2ccccc2F)cn2c(-c3cccc(C(F)(F)F)c3)cnc12`, for which the inhibition is 25%.

Turning to `Cc1cc(C)c2c(Cn3ccnc3)cc(=O)oc2c1`, the inhibition was 18.3%.

As for `O=C(CC(O)(C(F)(F)F)C(F)(F)F)Nc1ccc(Cl)c(Cl)c1`, the inhibition is 69.9% (active).

Regarding `CN(CCOc1ccc(CC2SC(=O)NC2=O)cc1)c1ccccn1` (stereo unspecified), the inhibition was -26.7% and -30.1%.

Turning to `CC1(C(=O)O)CCN1C(=O)/C=C/c1ccccc1` (stereo unspecified), the inhibition was -2.65%.

Take `Cc1ccc(C(=O)N/C(=C/c2ccc(-c3cccc([N+](=O)[O-])c3)o2)C(=O)NCCCN(C)C)cc1`: the inhibition was 103% (active).

With `Cc1ccc2nc(-c3ccccc3)c(CC3CCCCC3)n2c1`, the inhibition is -146%.

Take `COc1ccc(NC(=O)/C(N=Nc2cccc(S(=O)(=O)Nc3ccc(SC(F)F)cc3)c2)=C(\C)O)cc1`: the inhibition was 50.3% (active).

In the case of `CCOc1ccc2[nH]c(=S)sc2c1`, the inhibition is -57%.

Turning to `COc1cccc(-c2cnc(C(O)c3ccccc3OC)[nH]2)c1` (stereo unspecified), the inhibition was -9.16%.

With `O=C(NCc1cccnc1)c1cc(C2CCCN(C(=O)CCCc3ccccc3)C2)on1` (stereo unspecified), the inhibition was -7.2%.

As to `COc1cc(Cl)c(C)cc1NC(=O)CSc1nnc(-c2ccco2)n1CC(C)C`, the inhibition is 12.4%.

With `O=C(Nc1ncccc1O)c1ccc(C(=O)c2ccccc2)cc1`, the inhibition is -204%.

Turning to `C=CC[n+]1c(-c2ccc(C)cc2)csc1NNC(=O)Nc1ccccc1`, the inhibition is -6.81%.

Regarding `CN(C)C(=O)c1cccc(-c2cnc3c(NC=O)cc(-c4ccc(F)cc4)cn23)c1`, the inhibition was 35.5%.

As for `Cc1cccc(CNC(=O)c2sc(=O)n(Cc3ccccc3C)c2C)c1`, the inhibition is 3.15%.

As to `CCN(C(=O)COc1ccc(C(=O)c2ccccc2)cc1)c1ccccc1`, the inhibition was 2.39%.

Take `COc1ccc2[nH]c(=O)c(CN(Cc3cccnc3)S(=O)(=O)c3ccccc3F)cc2c1`: the inhibition was 59.6% (active).

For the molecule `CCOc1ccc(-n2c(SCC(=O)NC3CCS(=O)(=O)C3)nnc2-c2cccnc2)cc1` (stereo unspecified), the inhibition is -3.16%.

`CCOc1cc(N2CCOCC2)c(OCC)cc1NC(=O)c1ccc(C)s1`: the inhibition was -88.6%.

Turning to `Cc1ccc(S(=O)(=O)NCC(=O)NNC(=O)c2ccc(Br)cc2)cc1C`, the inhibition was 4.68%.

As to `COc1cc(OC)nc(N/N=C(\c2ccccc2)c2ccncc2)n1`, the inhibition is -16.6%.

For the molecule `Cc1nc2c(OCc3cccc(Cl)c3)cccn2c1N(C)CC1CC1`, the inhibition is -12.2%.

On to `O=C1Nc2cc(C(=O)N3CCC(N4CCCCC4)CC3)ccc2S/C1=C\c1ccccc1`, for which the inhibition is 90.7% (active).

As to `O=C(Nc1ccccc1C(=O)NCC1CCCO1)c1ccccc1F` (stereo unspecified), the inhibition was 6%.

As to `COc1ccc(CC(N)c2csc(NC(=O)Cc3ccccc3)n2)cc1` (stereo unspecified), the inhibition is 49.7%.

In the case of `C=CCC1(C#N)C(=S)NC(C)=C(C(=O)OCC)C1c1ccccc1` (stereo unspecified), the inhibition was 3.78%.

Take `COCCSc1nnc(NC(=O)c2cc(OC)c(OC)cc2[N+](=O)[O-])s1`: the inhibition was 7.25%.

Regarding `CCC(C)Sc1nc2c(c(=O)[nH]c(=O)n2C)n1CC(O)COc1cccc2ccccc12` (stereo unspecified), the inhibition is 12.2%.

As for `CC1(C(=O)NS(=O)(=O)c2cccc(F)c2)CCN1C(=O)Cc1ccc(Cl)cc1Cl` (stereo unspecified), the inhibition is -4.9%.

Consider `COc1ccccc1N(C)S(=O)(=O)c1ccc(Cl)c(C(=O)N2CCC(C(N)=O)CC2)c1`, for which the inhibition is -7.62%.

In the case of `COCCn1c(=S)[nH]c2cc(C(=O)NCCc3ccc(OC)c(OC)c3)ccc2c1=O`, the inhibition is 17.6%.

Regarding `CN1CCc2ccccc2C1Cc1ccccc1NC(=O)c1sc2ccccc2c1Cl` (stereo unspecified), the inhibition was -137%.

Take `CC12CCC(C(=O)N(NC(=O)c3ccccc3O)C1=O)C2(C)C` (stereo unspecified): the inhibition is 53.1% (active).

Turning to `COc1c(C)cc(C(O)c2ncc(-c3cccc(C(F)(F)F)c3)[nH]2)cc1C` (stereo unspecified), the inhibition was 36.8%.

Regarding `COC(=O)CC1=NN(c2ccccc2)C(=O)C1`, the inhibition was 5.53%.

On to `CC1=C(C(=O)N(C(C)C)C(C)C)CC(CC(=O)NCC2CCCCC2)C(=O)N1Cc1ccccc1` (stereo unspecified), for which the inhibition was 11.2%.

As to `CNC(=O)NC(=O)C(OC(=O)c1cccc(S(=O)(=O)N2CCCCC2)c1)c1ccccc1` (stereo unspecified), the inhibition was 8.72%.

Turning to `CCOC(=O)c1[nH]c2ccccc2c1N=C(C)N(CC)CC`, the inhibition is 12.3%.

For the molecule `CC1(C(=O)Nc2cccnc2)Cc2c(-c3ccccc3)ccnc2O1` (stereo unspecified), the inhibition was 13.4%.

`CCc1nc2ccc(C(=O)N3CCN(S(=O)(=O)CC)CC3)cn2c1N(C=O)CCC(C)C`: the inhibition is -6.03%.

Regarding `CC(C)Cc1nnc(NC(=O)CCC(=O)Nc2ccc3cn[nH]c3c2)s1`, the inhibition was 19.8%.

With `CCCCN(C=O)c1c(CC)nc2c(OCCC3CCCCC3)cccn12`, the inhibition is 18.3%.

As to `NC(c1ccccc1)c1csc(NC(=O)Nc2cccc(C(F)(F)F)c2)n1` (stereo unspecified), the inhibition was 113% (active).

With `CN(C)CCNC(=O)c1ccc(Cl)c2cc3ccccc3nc12`, the inhibition was 102% (active).

For `CCCC(=O)N1CCC1(C)C(=O)NCc1ccc(SC)cc1` (stereo unspecified), the inhibition was -5.97%.

For the molecule `CCCc1ccc(C(=O)COC(=O)CN2C(=O)NC3(CCCCC3C)C2=O)cc1` (stereo unspecified), the inhibition is -7.49%.

Turning to `CC(=O)Nc1ccc(Nc2c([N+](=O)[O-])cc(S(C)(=O)=O)cc2[N+](=O)[O-])cc1`, the inhibition was 3.04%.

For the molecule `Cc1ccc(NC(=O)O/N=C/c2cccc([N+](=O)[O-])c2)cc1`, the inhibition is -85.8%.

For `COc1ccc(C2CC(c3cccc(OC)c3)=NN2c2ccc(S(N)(=O)=O)cc2)cc1` (stereo unspecified), the inhibition is -21.8%.

As to `Cc1ccc(-n2c(-c3ccc(Cl)cc3)n[nH]c2=S)cc1`, the inhibition is 17.7%.

For the molecule `O=C(CSc1nnc(COc2ccc(Cl)cc2)n1Cc1ccco1)N1CCNC1=O`, the inhibition was 6.82%.

As for `CC(C)c1ccccc1OCC(O)CN(CC(O)COc1cccc2ccccc12)C(C)C` (stereo unspecified), the inhibition is 110% (active).
